The text below walks through data of the supplement of paper PMC7366291.

The structures appear in SMILES notation. Structures can show the parent of a compound that is named as a salt. ± gives the standard deviation or the standard deviation of the averaged measurements.

What all share (settings): 25 µM; exposure: 24-48 hpf
Experiment [1] concerns Danio rerio Tg(wt1b:EGFP) embryo, pronephros. As to the kind of experiment: glomerular separation, fold change vs DMSO control; higher = glomeruli further apart (abnormal). The method, boiled down: (§1)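 Dechorionated Tg(wt1b:EGFP) zebrafish embryos were treated with 25 μM compound in 0.5% DMSO, in HEPES-buffered E3 with 0.003% PTU, from 24 to 48 hpf at 28.5°C. On maximum projections of dorsal pronephros images, 16 hand-placed reference points in Fiji gave distances and angles, and values more than 2 SD from the feature mean were left out. Results are fold changes over the mean of same-day DMSO-treated embryos.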

For experiment [2] the test system is unchanged. As to the kind of experiment: glomerular width (mean of left and right), fold change vs DMSO control; higher = wider glomerulus. The method, boiled down: as §1
The test system is the same in experiment [3]. As to the kind of experiment: fraction of imaged embryos annotated as normal kidney; higher = less nephrotoxic; extreme values may be limits of the assay. The method, boiled down:
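Embryos of the Tg(wt1b:EGFP) zebrafish line were dechorionated and held in 12-well plates with 25 μM compound in 0.5% DMSO and 5 mM HEPES-buffered E3 containing 0.003% PTU, from 24 to 48 hpf at 28.5°C. Larvae were then anaesthetised with tricaine, set dorsal side up in agarose-filled 96-well plates, and their pronephroi imaged by widefield fluorescence at 470 nm over 10 z-slices. Each value is the fraction of embryos per treatment placed in the normal-kidney category after manual annotation of maximum projections.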

Experiment [4] has the same test system. As to the kind of experiment: pronephric angle neck segment to proximal convoluted tubule (mean of left and right), fold change vs DMSO control; higher = larger pronephric angle. A digest of the protocol: as §1

`N=C(N)NCCN1CCCCCCC1` [Guanethidine sulfate] registered a glomerular separation in experiment [1] of 0.862 ± 0.46. The same compound showed a glomerular width in experiment [2] of 1.04 ± 0.04. For the same compound, the “fraction of imaged embryos annotated as normal kidney” value (from here on “fraction of imaged embryos annotated”) in experiment [3] amounted to 0.917. In experiment [4], the “pronephric angle neck segment” value was 0.958 ± 0.035.

In experiment [1], `C[C@H]1NC(=O)NC1=O` [Methylhydantoin-5-(D)] came in with a glomerular separation of 0.867 ± 0.33. The glomerular width in experiment [2] turned out to be 0.991 ± 0.011. For the same compound, the “fraction of imaged embryos annotated” value in experiment [3] was 0.917. Further, in experiment [4], the “pronephric angle neck segment” value is 1.02 ± 0.02.

As to `CC(=O)NCCCS(=O)(=O)O` [Acamprosate calcium], the glomerular separation in experiment [1] is 1.02 ± 0.41. For the same compound, the glomerular width in experiment [2] is 1.02 ± 0.022. Moreover, the “fraction of imaged embryos annotated” value in experiment [3] came to 0.75. Also, in experiment [4], the “pronephric angle neck segment” value was 0.991 ± 0.053.

Compound `CN(C)CCCN1c2ccccc2Sc2ccccc21` [Promazine hydrochloride] had a glomerular separation in experiment [1] of 1.25 ± 0.35. The same compound gave a glomerular width in experiment [2] of 1.044 ± 0.0041. Further, the “fraction of imaged embryos annotated” value in experiment [3] is 0.75. Further, the “pronephric angle neck segment” value in experiment [4] worked out at 0.962 ± 0.047.

Regarding `C/C(=C\C(=O)OCCCCCCCCC(=O)O)C[C@@H]1OC[C@H](C[C@@H]2O[C@H]2[C@@H](C)[C@H](C)O)[C@@H](O)[C@H]1O` [Mupirocin], the glomerular separation in experiment [1] worked out at 0.88 ± 0.41. This compound registered a glomerular width in experiment [2] of 1.01 ± 0.013. The “fraction of imaged embryos annotated” value in experiment [3] turned out to be 0.75. Moreover, in experiment [4], the “pronephric angle neck segment” value is 0.985 ± 0.046.

Turning to `CC(=O)N(O)CCCCCNC(=O)CCC(=O)N(O)CCCCCNC(=O)CCC(=O)N(O)CCCCCN` [Deferoxamine mesylate], the glomerular separation in experiment [1] was found to be 0.888 ± 0.3. The glomerular width in experiment [2] was 1.02 ± 0.042. For the same compound, the “fraction of imaged embryos annotated” value in experiment [3] turned out to be 0.917. In addition, the “pronephric angle neck segment” value in experiment [4] was 1.01 ± 0.018.

`CCOC(=O)n1ccn(C)c1=S` [Carbimazole] came in with a glomerular separation in experiment [1] of 1.35 ± 0.58. The compound further displayed a glomerular width in experiment [2] of 0.997 ± 0.029. Besides, the “fraction of imaged embryos annotated” value in experiment [3] was 0.667. The “pronephric angle neck segment” value in experiment [4] was determined as 1.052 ± 0.0026.

With `C[C@]12CC[C@H]3C(=CCc4cc(O)ccc43)[C@@H]1CCC2=O` [Equilin], the glomerular separation in experiment [1] worked out at 1.59 ± 0.67. Further, the glomerular width in experiment [2] worked out at 0.988 ± 0.038. In addition, the “fraction of imaged embryos annotated” value in experiment [3] was found to be 0.25. Also, in experiment [4], the “pronephric angle neck segment” value came to 1.17 ± 0.015.

On to `CN(CCCCCCCCCCN(C)C(=O)Oc1cccc([N+](C)(C)C)c1)C(=O)Oc1cccc([N+](C)(C)C)c1` [Demecarium bromide], for which, in experiment [1], the glomerular separation is 1.54 ± 0.77. Also, in experiment [2], the glomerular width turned out to be 0.923 ± 0.032. Also, the “fraction of imaged embryos annotated” value in experiment [3] was 1. Moreover, the “pronephric angle neck segment” value in experiment [4] is 1.078 ± 0.0073.

As to `CCCc1cc(C(N)=S)ccn1` [Prothionamide], the glomerular separation in experiment [1] is 0.957 ± 0.36. In addition, the glomerular width in experiment [2] turned out to be 0.9746 ± 0.0041. The “fraction of imaged embryos annotated” value in experiment [3] came to 0.917. Besides, in experiment [4], the “pronephric angle neck segment” value stood at 1.007 ± 0.0083.
